Inhibition data for 7 molecules are collected here from ChEMBL document CHEMBL1961873, “Compounds: GSK PKIS; Assays: Nanosyn kinase panel” (2012).

The target of experiment [1] is Rho-associated protein kinase 1 (Homo sapiens) (UniProt Q13464). The settings on record: at 1 µM.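 Note: reported values are mean percent inhibition of ROCK1.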
For experiment [2], the target named is Rho-associated protein kinase 2 (Homo sapiens) (UniProt O75116). The settings on record: at 0.1 µM.
Experiment [3] shares this target. To be noted: at 1 µM.
The target in experiment [4] is Ribosomal protein S6 kinase alpha-1 (Homo sapiens) (UniProt Q15418). To be noted: at 0.1 µM.
For experiment [5] the target is unchanged. To be noted: at 1 µM.
Experiment [6] addresses Ribosomal protein S6 kinase alpha-3 (Homo sapiens) (UniProt P51812). The settings on record: at 0.1 µM.
The target is the same in experiment [7]. The settings on record: at 1 µM.
Experiment [8] has as its target Ribosomal protein S6 kinase alpha-2 (Homo sapiens) (UniProt Q15349). The settings on record: at 0.1 µM.
Experiment [9] has the same target. The settings on record: at 1 µM.
Experiment [10] deals with Ribosomal protein S6 kinase alpha-6 (Homo sapiens) (UniProt Q9UK32). The settings on record: at 0.1 µM.
The target is the same in experiment [11]. The settings on record: at 1 µM.
Experiment [12] deals with T1, Serine/threonine-protein kinase Sgk1 (Homo sapiens) (UniProt O00141).
T1 sequence (whole entry): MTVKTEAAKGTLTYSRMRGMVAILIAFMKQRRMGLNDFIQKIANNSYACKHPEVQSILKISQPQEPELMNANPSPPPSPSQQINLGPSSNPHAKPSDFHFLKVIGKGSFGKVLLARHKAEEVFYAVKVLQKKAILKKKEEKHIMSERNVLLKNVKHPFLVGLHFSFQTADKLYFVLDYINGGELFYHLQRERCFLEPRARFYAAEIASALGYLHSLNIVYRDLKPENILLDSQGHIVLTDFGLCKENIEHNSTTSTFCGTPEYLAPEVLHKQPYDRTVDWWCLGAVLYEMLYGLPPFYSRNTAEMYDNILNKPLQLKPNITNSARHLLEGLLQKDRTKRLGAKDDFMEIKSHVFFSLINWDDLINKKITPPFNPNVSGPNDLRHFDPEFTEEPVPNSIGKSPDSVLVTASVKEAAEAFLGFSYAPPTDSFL
The settings on record: at 0.1 µM.

Experiment [13] has as its target T1, Serine/threonine-protein kinase Sgk1 (Homo sapiens). The settings on record: at 1 µM.
Experiment [14] concerns the target T2, Serine/threonine-protein kinase Sgk2 (Homo sapiens) (UniProt Q9HBY8).
T2 sequence (whole entry): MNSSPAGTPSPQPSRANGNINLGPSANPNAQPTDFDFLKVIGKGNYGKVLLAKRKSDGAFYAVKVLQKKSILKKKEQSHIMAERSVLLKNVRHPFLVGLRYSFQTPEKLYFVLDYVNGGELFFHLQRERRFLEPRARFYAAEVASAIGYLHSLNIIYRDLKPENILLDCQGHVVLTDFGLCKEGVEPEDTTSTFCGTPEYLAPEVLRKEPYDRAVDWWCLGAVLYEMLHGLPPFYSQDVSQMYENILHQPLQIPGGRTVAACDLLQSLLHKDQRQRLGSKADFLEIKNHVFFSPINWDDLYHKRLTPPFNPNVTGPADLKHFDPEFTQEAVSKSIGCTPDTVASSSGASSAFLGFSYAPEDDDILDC
To be noted: at 0.1 µM.

Experiment [15] concerns the target T2, Serine/threonine-protein kinase Sgk2 (Homo sapiens). The settings on record: at 1 µM.
The target of experiment [16] is T3, Serine/threonine-protein kinase Sgk3 (Homo sapiens) (UniProt Q96BR1).
T3 sequence (whole entry): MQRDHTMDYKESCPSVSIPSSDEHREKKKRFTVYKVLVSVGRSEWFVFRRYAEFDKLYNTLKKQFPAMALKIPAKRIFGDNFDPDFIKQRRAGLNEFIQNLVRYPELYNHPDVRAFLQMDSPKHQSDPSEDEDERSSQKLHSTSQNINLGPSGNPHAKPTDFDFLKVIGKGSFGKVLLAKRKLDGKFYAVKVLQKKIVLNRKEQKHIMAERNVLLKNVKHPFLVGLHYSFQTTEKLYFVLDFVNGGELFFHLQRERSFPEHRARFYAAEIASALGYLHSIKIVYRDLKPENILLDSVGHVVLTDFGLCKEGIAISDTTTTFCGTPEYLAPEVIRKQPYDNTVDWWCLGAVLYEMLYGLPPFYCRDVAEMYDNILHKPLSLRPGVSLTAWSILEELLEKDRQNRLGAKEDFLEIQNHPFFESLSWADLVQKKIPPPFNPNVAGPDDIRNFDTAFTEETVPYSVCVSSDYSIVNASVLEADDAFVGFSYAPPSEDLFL
To be noted: at 0.1 µM.

Experiment [17] deals with T3, Serine/threonine-protein kinase Sgk3 (Homo sapiens). To be noted: at 1 µM.
The target in experiment [18] is 5'-AMP-activated protein kinase catalytic subunit alpha-1 (Homo sapiens) (UniProt Q13131). The settings on record: at 0.1 µM.
The target is the same in experiment [19]. To be noted: at 1 µM.
For experiment [20], the target named is 5'-AMP-activated protein kinase catalytic subunit alpha-2 (Homo sapiens) (UniProt P54646). The settings on record: at 0.1 µM.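 Note: mean inhibition measured on the AMPK complex of alpha2, beta1 and gamma1 subunits.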

Each structure is given as a SMILES string.

Sequence of Rho-associated protein kinase 2 (Homo sapiens) (O75116 whole entry, looked up): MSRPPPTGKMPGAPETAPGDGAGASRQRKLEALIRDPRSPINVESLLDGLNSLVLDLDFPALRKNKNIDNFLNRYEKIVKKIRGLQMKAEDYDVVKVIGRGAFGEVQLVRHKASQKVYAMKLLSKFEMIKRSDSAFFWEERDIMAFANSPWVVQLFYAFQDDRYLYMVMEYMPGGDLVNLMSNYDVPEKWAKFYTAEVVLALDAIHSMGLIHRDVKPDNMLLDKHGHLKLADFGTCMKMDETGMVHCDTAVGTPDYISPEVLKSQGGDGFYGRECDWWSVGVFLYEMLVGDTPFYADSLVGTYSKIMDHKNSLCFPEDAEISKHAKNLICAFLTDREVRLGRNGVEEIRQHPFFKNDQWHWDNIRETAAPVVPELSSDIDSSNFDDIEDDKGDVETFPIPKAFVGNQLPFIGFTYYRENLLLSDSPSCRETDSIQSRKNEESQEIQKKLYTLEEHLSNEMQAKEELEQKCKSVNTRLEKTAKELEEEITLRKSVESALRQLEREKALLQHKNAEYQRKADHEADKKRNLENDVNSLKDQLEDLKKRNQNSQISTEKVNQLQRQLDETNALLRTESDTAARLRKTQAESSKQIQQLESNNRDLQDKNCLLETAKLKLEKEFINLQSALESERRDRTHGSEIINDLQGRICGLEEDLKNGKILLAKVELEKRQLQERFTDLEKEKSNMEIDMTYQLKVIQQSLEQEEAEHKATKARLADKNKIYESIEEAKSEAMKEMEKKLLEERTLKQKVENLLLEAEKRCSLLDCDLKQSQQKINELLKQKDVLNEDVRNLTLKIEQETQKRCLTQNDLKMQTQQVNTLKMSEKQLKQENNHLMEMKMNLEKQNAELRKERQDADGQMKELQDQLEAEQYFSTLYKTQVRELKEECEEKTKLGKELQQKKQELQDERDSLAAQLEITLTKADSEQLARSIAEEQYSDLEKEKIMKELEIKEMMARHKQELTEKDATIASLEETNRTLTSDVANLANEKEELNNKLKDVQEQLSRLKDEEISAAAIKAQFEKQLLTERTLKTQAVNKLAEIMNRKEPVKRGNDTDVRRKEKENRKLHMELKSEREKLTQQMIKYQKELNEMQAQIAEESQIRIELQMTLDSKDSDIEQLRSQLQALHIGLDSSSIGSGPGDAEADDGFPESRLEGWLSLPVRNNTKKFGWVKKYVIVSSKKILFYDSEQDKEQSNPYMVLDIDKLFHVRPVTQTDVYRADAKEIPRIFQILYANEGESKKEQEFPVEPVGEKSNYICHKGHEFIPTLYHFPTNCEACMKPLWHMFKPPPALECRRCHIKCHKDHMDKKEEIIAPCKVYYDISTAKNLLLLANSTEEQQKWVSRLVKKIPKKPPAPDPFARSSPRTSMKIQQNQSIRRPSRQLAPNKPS
Sequence of Ribosomal protein S6 kinase alpha-2 (Homo sapiens) (Q15349 whole entry): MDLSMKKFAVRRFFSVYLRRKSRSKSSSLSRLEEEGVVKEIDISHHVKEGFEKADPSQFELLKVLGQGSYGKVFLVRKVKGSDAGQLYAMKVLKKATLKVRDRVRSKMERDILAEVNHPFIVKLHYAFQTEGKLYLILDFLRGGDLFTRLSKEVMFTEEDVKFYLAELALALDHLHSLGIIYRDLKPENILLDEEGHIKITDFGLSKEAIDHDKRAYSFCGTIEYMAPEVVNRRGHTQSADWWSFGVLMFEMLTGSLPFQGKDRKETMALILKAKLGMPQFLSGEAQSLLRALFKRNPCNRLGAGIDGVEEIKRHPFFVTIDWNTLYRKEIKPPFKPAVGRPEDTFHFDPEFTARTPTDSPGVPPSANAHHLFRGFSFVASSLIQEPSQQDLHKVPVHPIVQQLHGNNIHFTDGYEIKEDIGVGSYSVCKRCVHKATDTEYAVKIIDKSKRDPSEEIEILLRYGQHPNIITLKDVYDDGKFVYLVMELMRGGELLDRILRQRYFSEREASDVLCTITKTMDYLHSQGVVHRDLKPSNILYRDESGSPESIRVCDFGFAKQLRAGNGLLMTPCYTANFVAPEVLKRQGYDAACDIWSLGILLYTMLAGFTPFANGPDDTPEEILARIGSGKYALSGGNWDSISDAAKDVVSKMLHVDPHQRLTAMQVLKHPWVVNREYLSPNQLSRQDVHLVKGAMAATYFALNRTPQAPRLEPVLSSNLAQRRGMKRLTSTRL
Sequence of 5'-AMP-activated protein kinase catalytic subunit alpha-1 (Homo sapiens) (Q13131 whole entry, looked up): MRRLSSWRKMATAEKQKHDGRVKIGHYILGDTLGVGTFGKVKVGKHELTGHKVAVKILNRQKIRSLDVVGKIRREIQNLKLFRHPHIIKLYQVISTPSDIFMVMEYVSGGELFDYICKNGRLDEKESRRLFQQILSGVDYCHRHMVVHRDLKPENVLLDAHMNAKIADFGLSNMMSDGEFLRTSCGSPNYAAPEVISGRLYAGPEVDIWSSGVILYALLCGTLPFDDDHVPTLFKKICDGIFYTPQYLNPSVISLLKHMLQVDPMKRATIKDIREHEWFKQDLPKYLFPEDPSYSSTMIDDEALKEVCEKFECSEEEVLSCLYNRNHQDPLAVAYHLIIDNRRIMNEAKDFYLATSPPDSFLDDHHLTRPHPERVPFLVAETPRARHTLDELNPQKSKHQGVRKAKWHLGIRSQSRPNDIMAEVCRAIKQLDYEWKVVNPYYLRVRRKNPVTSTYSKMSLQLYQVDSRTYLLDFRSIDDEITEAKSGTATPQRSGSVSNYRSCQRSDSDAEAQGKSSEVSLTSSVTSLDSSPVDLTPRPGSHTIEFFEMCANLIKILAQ
Sequence of 5'-AMP-activated protein kinase catalytic subunit alpha-2 (Homo sapiens) (P54646 whole entry, looked up): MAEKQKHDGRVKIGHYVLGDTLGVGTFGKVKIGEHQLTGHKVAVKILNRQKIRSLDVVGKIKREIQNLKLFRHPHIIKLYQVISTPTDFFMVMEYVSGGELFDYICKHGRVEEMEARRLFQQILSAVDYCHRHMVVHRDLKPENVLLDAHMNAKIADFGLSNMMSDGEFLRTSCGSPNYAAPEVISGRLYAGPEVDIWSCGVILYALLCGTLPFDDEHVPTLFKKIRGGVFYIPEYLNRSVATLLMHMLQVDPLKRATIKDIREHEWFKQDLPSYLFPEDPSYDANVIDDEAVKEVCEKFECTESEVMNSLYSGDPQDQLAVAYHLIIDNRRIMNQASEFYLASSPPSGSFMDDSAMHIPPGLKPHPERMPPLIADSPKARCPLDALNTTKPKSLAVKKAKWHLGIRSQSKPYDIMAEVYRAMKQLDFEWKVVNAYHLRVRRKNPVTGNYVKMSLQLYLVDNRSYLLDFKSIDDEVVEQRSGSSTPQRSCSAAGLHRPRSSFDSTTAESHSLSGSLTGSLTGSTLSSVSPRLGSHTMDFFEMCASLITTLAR
Sequence of Ribosomal protein S6 kinase alpha-1 (Homo sapiens) (Q15418 whole entry): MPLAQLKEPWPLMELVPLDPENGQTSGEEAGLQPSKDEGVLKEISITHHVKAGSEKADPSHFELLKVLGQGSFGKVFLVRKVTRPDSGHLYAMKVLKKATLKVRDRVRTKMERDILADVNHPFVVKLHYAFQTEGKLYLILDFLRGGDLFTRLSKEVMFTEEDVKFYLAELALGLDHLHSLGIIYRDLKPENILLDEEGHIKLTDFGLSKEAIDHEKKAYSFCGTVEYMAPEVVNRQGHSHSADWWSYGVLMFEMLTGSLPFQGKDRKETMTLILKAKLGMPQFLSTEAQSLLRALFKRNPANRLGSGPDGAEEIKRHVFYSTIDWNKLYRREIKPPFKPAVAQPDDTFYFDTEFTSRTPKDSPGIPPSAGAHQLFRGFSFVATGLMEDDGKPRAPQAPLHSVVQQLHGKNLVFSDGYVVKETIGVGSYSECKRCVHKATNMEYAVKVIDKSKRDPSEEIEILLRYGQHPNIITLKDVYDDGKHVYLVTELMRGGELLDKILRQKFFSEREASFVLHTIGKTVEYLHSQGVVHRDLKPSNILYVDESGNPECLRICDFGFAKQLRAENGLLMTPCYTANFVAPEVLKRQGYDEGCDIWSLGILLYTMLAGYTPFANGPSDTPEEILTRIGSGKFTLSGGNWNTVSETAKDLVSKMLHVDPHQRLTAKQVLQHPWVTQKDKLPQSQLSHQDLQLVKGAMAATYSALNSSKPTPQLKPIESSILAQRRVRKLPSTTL
Sequence of Ribosomal protein S6 kinase alpha-6 (Homo sapiens) (Q9UK32 whole entry): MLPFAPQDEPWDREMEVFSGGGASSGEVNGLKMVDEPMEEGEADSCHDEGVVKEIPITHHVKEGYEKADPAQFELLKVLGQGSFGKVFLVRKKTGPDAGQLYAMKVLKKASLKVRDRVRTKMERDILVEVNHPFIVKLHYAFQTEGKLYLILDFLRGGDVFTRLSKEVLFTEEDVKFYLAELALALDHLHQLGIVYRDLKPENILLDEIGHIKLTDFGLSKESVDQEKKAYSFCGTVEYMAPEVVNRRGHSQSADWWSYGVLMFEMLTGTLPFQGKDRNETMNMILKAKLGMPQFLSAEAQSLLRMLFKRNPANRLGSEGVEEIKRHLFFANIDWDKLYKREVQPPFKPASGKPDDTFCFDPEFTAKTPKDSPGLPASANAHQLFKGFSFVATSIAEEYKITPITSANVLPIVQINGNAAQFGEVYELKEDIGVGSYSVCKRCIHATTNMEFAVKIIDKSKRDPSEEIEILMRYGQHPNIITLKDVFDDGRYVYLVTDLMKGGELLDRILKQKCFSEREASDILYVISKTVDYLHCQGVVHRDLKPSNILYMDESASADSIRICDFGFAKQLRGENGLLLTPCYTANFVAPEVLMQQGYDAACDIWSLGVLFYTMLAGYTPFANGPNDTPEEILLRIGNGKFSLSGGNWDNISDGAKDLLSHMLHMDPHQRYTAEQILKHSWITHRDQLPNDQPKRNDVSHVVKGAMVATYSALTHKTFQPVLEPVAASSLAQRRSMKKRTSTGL

Take `Cc1ccc2c(-c3ccnc(Nc4cccc(C(F)(F)F)c4)n3)c(-c3ccccc3)nn2n1`: the inhibition (commonly the drop in the measured response relative to a control, in per cent) in [1] is 3.58%; in experiment [2], 3.31%; in experiment [3], 3.33%; in experiment [4], 0.52%; in experiment [5], 2.33%; in [6], -0.67%. Further, the inhibition turned out to be 0.59% in experiment [7]; 3.58% in [8]; 3.98% in [9]; 0.82% in experiment [10]; 2.56% in experiment [11]; 2.23% in experiment [12]. Moreover, the inhibition in experiment [13] is 3.64%; in experiment [14], 5.64%; in experiment [15], -0.25%; in [16] it was 3.07%; in [17], 4.11%; in experiment [18] it was 0.65%. Besides, the inhibition in [19] worked out at 2.66%; in [20], 5.96%.

As to `CN1CCN(C(=O)c2ccc(NC(=O)Nc3ccc(N(C)c4ccnc(Nc5ccc(CS(C)(=O)=O)cc5)n4)cc3)cc2)CC1`, the inhibition in experiment [1] was determined as 18.7%; in [2] it was 11.3%; in experiment [3], 52%; in experiment [4], 0.85%; in [5], 2.5%; in [6], 0.47%. In addition, the inhibition amounted to 2.98% in [7]; 2.14% in experiment [8]; 4.07% in [9]; 2.06% in [10]; 5.11% in [11]; 0.94% in experiment [12]. For the same molecule, the inhibition in [13] was found to be 3.35%; in experiment [14], 1.96%; in [15] it was 7.04%; in experiment [16], 2.75%; in experiment [17], 1.79%; in experiment [18], 2.09%. In addition, the inhibition turned out to be 5.52% in experiment [19] and 3.27% in [20].

For the molecule `COC(=O)c1cncc(/C=C/c2c(C)cc(O)cc2C)c1`, the inhibition in experiment [1] is 1.27%; in [2], 3.8%; in [3], 5.21%; in [4], 2.26%; in [5], 4.95%; in [6], 1.3%. For the same molecule, the inhibition in experiment [7] worked out at 2.62%; in experiment [8] it was 2.03%; in experiment [9], 2.47%; in experiment [10] it was 1.66%; in [11], 6.87%; in [12], 3.1%. The inhibition in experiment [13] was found to be 4.65%; in [14], 3.28%; in [15] it was 2.28%; in experiment [16], 2.89%; in [17] it was 4.83%; in [18], 2.38%. In addition, the inhibition in experiment [19] was determined as 5.18%; in experiment [20] it was 0.21%.

Regarding `CCOc1nccc2c1nc(-c1nonc1N)n2CC`, the inhibition was 10.8% in [1]; 4.9% in [2]; 23.1% in experiment [3]; 5.34% in experiment [4]; 30% in experiment [5]; 3.74% in experiment [6]. The inhibition in experiment [7] is 17.1%; in [8] it was 5.7%; in experiment [9], 27.9%; in experiment [10], 1.8%; in experiment [11], 4.02%; in experiment [12], 4.63%. Also, the inhibition in [13] stood at 8.95%; in experiment [14] it was 4.13%; in experiment [15], 12.7%; in experiment [16], 6.9%; in experiment [17] it was 15.9%; in experiment [18] it was 3.1%. Also, the inhibition in [19] came to 7.14%; in experiment [20], 2.19%.

For the molecule `COc1cc2ncnc(Nc3ccc4c(cnn4Cc4ccccc4)c3)c2cc1OC`, the inhibition came out at 6.38% in experiment [1]; 2.52% in [2]; 7.05% in experiment [3]; 0.76% in experiment [4]; 2.15% in experiment [5]; 0.6% in experiment [6]. For the same molecule, the inhibition in experiment [7] was 2.23%; in [8], 2.97%; in experiment [9] it was 3.65%; in experiment [10], 1.46%; in experiment [11], 1.92%; in experiment [12] it was 2.26%. In addition, the inhibition is 1.9% in experiment [13]; 1.23% in [14]; -1.13% in experiment [15]; 2.62% in experiment [16]; 1.35% in experiment [17]; 1.38% in experiment [18]. The inhibition stood at 3.13% in experiment [19] and 5.92% in [20].

Regarding `Cc1ccc2c(c1)/C(=N/Nc1ccc(S(N)(=O)=O)cc1)C(=O)N2`, the inhibition in experiment [1] is 2.75%; in experiment [2], -0.99%; in experiment [3], 2.52%; in experiment [4], 0.21%; in experiment [5], 0.22%; in experiment [6], 0.34%. The inhibition in [7] is 2.42%; in experiment [8], 0.05%; in [9] it was 3.92%; in experiment [10], 1.62%; in [11], 2.46%; in [12] it was 0.97%. For the same molecule, the inhibition in experiment [13] was 1.07%; in experiment [14] it was 1.13%; in experiment [15], 0.76%; in experiment [16], -0.94%; in experiment [17] it was -1.14%; in experiment [18] it was 1.77%. Besides, the inhibition was 6.53% in experiment [19] and 0.59% in experiment [20].

In the case of `CN(c1ccc(NC(=O)Nc2ccc(OC(F)(F)F)cc2)cc1)c1ccnc(Nc2cccc(S(N)(=O)=O)c2)n1`, the inhibition in [1] is 1.61%; in experiment [2], -0.23%; in [3], 3.48%; in experiment [4], 0.06%; in experiment [5] it was 0.25%; in [6] it was -0.29%. Moreover, the inhibition is -0.29% in experiment [7]; 1.62% in experiment [8]; 2.2% in [9]; -0.26% in [10]; -0.89% in [11]; 2.63% in experiment [12]. Moreover, the inhibition in experiment [13] is 1.43%; in experiment [14], 3.27%; in [15] it was 4.82%; in experiment [16], 7.71%; in experiment [17], 2.44%; in [18] it was 0.3%. Moreover, the results for the inhibition in experiment [19] and in experiment [20] were 1.3% and -1.16%, respectively.
